Mcl-1 Bim block: human Bim-Mcl-1 interaction inhibition; Q07820; hit rate 0.1% among 190,000; Bead-based flow cytometry, Bim peptide-Mcl-1 binding; inhibition, % at 10 µM; in the data active = inhibition above about 40%;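 also: 0% = no compound tracer wells and 100% = peptide blocker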
Target sequence (Q07820 whole entry, looked up): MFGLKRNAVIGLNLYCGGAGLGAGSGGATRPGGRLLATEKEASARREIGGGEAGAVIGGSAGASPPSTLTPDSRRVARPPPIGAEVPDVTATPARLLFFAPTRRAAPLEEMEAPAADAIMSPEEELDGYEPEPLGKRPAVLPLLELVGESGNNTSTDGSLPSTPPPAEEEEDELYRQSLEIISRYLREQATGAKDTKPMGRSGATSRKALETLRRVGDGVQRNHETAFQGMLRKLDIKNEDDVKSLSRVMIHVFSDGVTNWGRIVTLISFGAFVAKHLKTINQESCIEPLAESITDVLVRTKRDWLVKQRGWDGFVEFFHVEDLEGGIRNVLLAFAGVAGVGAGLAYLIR
MCL1-BIM inh: MCL1-BIM-BH3 interaction inhibition (human); GST-MCL1 / FITC-Bim-BH3 fluorescence polarization; inhibition, % at 10.9 µM; hit rate 0.68% among 320,000; Q07820;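 active = inhibition above the mean inhibition of all tested compounds plus 3 SD, set per campaign, cut at about 40% in these data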;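 also: 0% = DMSO wells and 100% = unlabeled Bim-BH3 peptide control; higher means more loss of mP so more displacement of Bim peptide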
Mcl1-Bid inh: Mcl-1/Bid interaction inhibition; inhibition, % at 21.7 µM; hit rate 0.97% among 220,000; Q07820; TR-FRET Mcl-1/Bid-Dy647 peptide binding, 1536-well; AID 1021;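 active = compounds that cut the binding signal by more than half at the single screening dose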;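 also: His-tagged Mcl-1 with europium anti-His antibody binding Bid BH3 peptide; 0% = Mcl-1 plus peptide wells and 100% = peptide-only wells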
Mcl1-Noxa inh: Mcl-1/Noxa interaction inhibition; Q07820; inhibition, % at 21.7 µM; hit rate 1.5% among 220,000; TR-FRET Mcl-1/Noxa peptide binding, 2 h;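 active = compounds that cut the protein-peptide binding signal by more than 50% relative to plate controls in a single-dose test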;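 also: His-tagged Mcl-1 with rhodamine Noxa BH3 peptide and terbium anti-His antibody; 0% = Mcl-1 plus Noxa peptide wells and 100% = peptide-only wells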
GLD-1 TGE inh: GLD-1-TGE RNA interaction inhibition (C. elegans); Q17339; purified GLD-1 + fluorescein TGE RNA, fluorescence polarization; inhibition, % at 5.96 µM; hit rate 0.44% among 320,000; AID 2280;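 active = percent inhibition above a per-plate cutoff, the plate mean of test compounds plus 3 SD, cut at about 30% in these data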;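 also: 0% = DMSO wells with GLD-1 and probe and 100% = wells lacking GLD-1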
BCLXL inh: inhibitors of human Bcl-xL; Q07817; GST-Bcl-xL / FITC-Bim BH3 peptide fluorescence polarization; inhibition, % at 10.9 µM; hit rate 0.7% among 320,000; AID 2129;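 active = inhibition above the mean of all tested compounds plus 3 SD, cutoff set per campaign, cut at about 30% in these data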;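 also: 0% = DMSO wells and 100% = unlabeled Bim-BH3 peptide competitor; inhibitors lower millipolarization by displacing the labeled peptide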
Target sequence (Q07817 whole entry, looked up): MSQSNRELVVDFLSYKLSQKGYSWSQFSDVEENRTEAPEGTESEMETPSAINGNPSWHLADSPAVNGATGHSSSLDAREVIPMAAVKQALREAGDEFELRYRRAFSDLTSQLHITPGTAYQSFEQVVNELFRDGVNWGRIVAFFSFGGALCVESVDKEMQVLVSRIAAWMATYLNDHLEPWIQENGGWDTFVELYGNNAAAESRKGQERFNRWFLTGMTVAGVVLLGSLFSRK
* marks the source's active call; other numbers are inactive results; . = no result given; + = active, no number; ! = not confirmed by another sample. An excerpt weighted towards active compounds, which were near 2.3% of everything screened.

SMILES	Mcl-1 Bim block	MCL1-BIM inh	Mcl1-Bid inh	Mcl1-Noxa inh	GLD-1 TGE inh	BCLXL inh
COC(=O)c1c(NC(=O)CC2Nc3cc(C)c(C)cc3NC2=O)sc(C)c1C (stereo not drawn)	-4	-9	62*	64*	-10	2
CC1=C(C(=O)Nc2ccccc2)C(c2ccccc2[N+](=O)[O-])NC(=O)N1 (stereo not drawn)	-1	32	-27	18	17	36*
O=C(CS(=O)(=O)c1cn(Cc2ccc(Cl)cc2)c2ccccc12)N1CCCC1	-1	7	-19	3	5	5
Fc1ccccc1-c1nc2c(s1)CCc1onc(-c3ccc(Br)cc3)c1-2	.	8	.	.	2	6
CC(=O)c1cccc(S(=O)(=O)N2CCCC(c3nc4c(nnn4Cc4cccc(Cl)c4)c(=O)[nH]3)C2)c1 (stereo not drawn)	.	3	.	.	7	3
O=C(CCn1c(=O)oc2ccccc21)Nc1cccc(Br)c1	.	-3	.	.	-1	-3
CC(=O)C1=C(C)OC(N)=C(C#N)C1c1ccncc1 (stereo not drawn)	0	42*	-47	-4	18	30*
CC(C)N(C(=O)CSc1nnnn1-c1ccc2c(c1)OCO2)C(C)C	-3	-10	65*	-1	6	-6
COc1ccc(OC)c(S(=O)(=O)NCc2ccccn2)c1	.	0	.	.	-6	0
CCOC(=O)C1CCCN(C(=O)c2ccc(C)c(NC(=O)C3=C(C)OCCS3)c2)C1 (stereo not drawn)	.	-2	.	.	6	0
COc1ccc(NC(=O)Nc2c(O)ccc3ccccc23)cc1	.	22	.	.	-3	30*
COc1ccc(/C=N/Nc2ncc(-c3ccccc3)cn2)c(OC)c1	-2	-5	40	52*	4	1
COc1ccc(C=Nc2cccnc2N)cc1	.	45*	.	.	64*	46*
O=C(/C=C/c1cccc(OCc2ccccc2)c1)c1cccnc1	-4	6	55*	30	6	6
Clc1ccc(C2Nc3cccc4cccc(c34)N2)cc1Cl	.	31	.	.	4	21
Cc1ccc(S(=O)(=O)N2CCCN(C)c3nc4ccccc4nc32)cc1	.	32	.	.	18	38*
Cc1ccc(C)c(NC(=O)CCC(=O)N/N=C/c2cc([N+](=O)[O-])ccc2O)c1	-1	12	-41	-23	-2	8
O=C(NCCc1ccccc1)c1nc(-c2cccs2)no1	-2	11	-18	18	1	1
CC(C)Oc1ccc(OCCCN2CCCCCC2)cc1	-3	8	54*	-5	1	3
Cc1ccc(C)c(Cn2c(=O)n(C)c(=O)c3sccc32)c1	.	4	.	.	-3	4
CC(=O)Nc1ccc(NC(=O)C(C)OC(=O)C23CC4CC(CC(Cl)(C4)C2)C3)cc1 (stereo not drawn)	.	.	.	.	5	.
O=S(=O)(Nc1nccs1)c1ccc(Nc2nnc(-c3ccccc3)c3ccccc23)cc1	-5	-5	16	68*	6	4
O=C(CCCN1C(=O)/C(=C\c2cccs2)SC1=S)Nc1ccc(O)cc1C(=O)O	.	19	.	.	-3	17
Cc1ccccc1-c1nnc(SCC(=O)NC2CCS(=O)(=O)C2)n1C (stereo not drawn)	.	.	.	.	1	.
CC1=C(C#N)c2nc(N)c(C#N)c(C)c2/C1=C\c1ccc(-c2ccccc2C(=O)O)o1	5	.	-6	82*	.	.
SMILES	Mcl-1 Bim block	MCL1-BIM inh	Mcl1-Bid inh	Mcl1-Noxa inh	GLD-1 TGE inh	BCLXL inh
CCC(=O)N(Cc1cc(=O)[nH]c2ccccc12)c1ccc(C)cc1C	.	-1	.	.	-10	1
CCOC(=O)C(C(C)=O)c1c(Br)c(O)c(O)c2c(C(=O)c3ccc(C)cc3)coc12 (stereo not drawn)	4	26	20	68*	3	16
COc1cc(NC(=O)CSc2nnc3ccc(-c4cccnc4)nn23)cc(OC)c1	.	5	.	.	10	3
COc1ccccc1-c1nnc(SCC(=O)NC2CCS(=O)(=O)C2)n1CCc1ccccc1 (stereo not drawn)	0	-15	-10	9	0	-3
CC1=C(C(=O)OC(C)C)C(c2cn(-c3ccccc3)nc2-c2cccs2)NC(=O)N1 (stereo not drawn)	0	3	20	4	5	5
Cc1ncc(CO)c(/C=N/Nc2ccc(C(F)(F)F)cn2)c1O	.	43*	.	.	5	40*
O=C(NCc1ccc2c(c1)OCO2)C(=O)Nc1cc2c3c(c1)CC(=O)N3CCC2	.	6	.	.	-3	4
CCCN(CC(=O)Nc1ccccc1OC)C(=O)CSc1ccc(Br)cc1C	.	3	.	.	6	4
CCOc1ccc(CNC(=S)N/N=C\c2ccc([N+](=O)[O-])cc2)cc1	-7	8	45	54*	2	4
CC(=O)c1ccc(OCc2cc(C(=O)NCCn3nc(C)cc3C)no2)cc1	.	7	.	.	8	7
CC1Sc2ccc(S(=O)(=O)N3CCC(C(=O)N(C)Cc4ccccc4)CC3)cc2NC1=O (stereo not drawn)	.	0	.	.	0	0
CCOc1cc(C(=O)Nc2cc(C(=O)OC)ccc2C)ccc1OCC(=O)N1CCOCC1	.	-23	.	.	-2	-11
COc1cc(/C=N/NC(=O)c2ccoc2C)cc(OC)c1O	-4	1	-63	57*	0	-2
Cc1cccc(NNC(N)=S)c1C	-1	0	-54	25	3	1
COc1cc(CNc2ccc(N3CCCC3)cc2)cc(Cl)c1OC	11	17	-30	72*	9	17
O=C1NC(=S)S/C1=C\c1ccc(SCc2ccco2)o1	-2	75*	62*	98*	13	66*
CCN(CC)C(=O)Cn1cc(S(=O)(=O)CC(=O)Nc2cc(OC)ccc2OC)c2ccccc21	.	4	.	.	1	3
OCCCc1nc2n(n1)C(c1cccs1)C=C(c1ccc(Br)cc1)N2 (stereo not drawn)	2	+	-5	10	163*	189*
NC(=O)COC(=O)c1cc(-c2ccco2)nc2ccccc12	.	25	9	61*	18	25
O=C(Nc1nnc(-c2ccco2)s1)C1CCCCC1	-3	12	56*	-8	-3	8
CC(=O)N1c2ccc(S(=O)(=O)N3CCC(C(=O)N4CC(C)CC(C)C4)CC3)cc2CC1C (stereo not drawn)	.	-1	.	.	1	3
O=C(Cn1c(C(F)(F)F)nc2ccccc21)c1ccc(F)cc1	2	0	101*	14	7	1
Cc1ccc(N2CC(C(=O)Nc3ccc(N(C)C)cc3)CC2=O)cc1C (stereo not drawn)	0	12	-62	75*	2	12
COc1cc(/C=N/NC(=O)c2sc(N)c(C#N)c2C)ccc1O	-2	-47	-24	-11	-35	-34

Compound activity (PubChem)
